AmpC inh no detg: inhibitors of E. coli AmpC beta-lactamase without detergent. P00811. AmpC nitrocefin hydrolysis, absorbance 480 nm, 0.0001% Triton. Potency, µM (top dose mostly 57.1 µM), for inactives: at the highest dose activity change, negative = inhibition, most hits filed as inhibitors. 0.52% of 330,000 active. AID 485341;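 further: plate controls were no compound for no effect and no enzyme for full effect; nearly all actives have a fitted effect of over 20% in size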
Target sequence (P00811 whole entry, looked up): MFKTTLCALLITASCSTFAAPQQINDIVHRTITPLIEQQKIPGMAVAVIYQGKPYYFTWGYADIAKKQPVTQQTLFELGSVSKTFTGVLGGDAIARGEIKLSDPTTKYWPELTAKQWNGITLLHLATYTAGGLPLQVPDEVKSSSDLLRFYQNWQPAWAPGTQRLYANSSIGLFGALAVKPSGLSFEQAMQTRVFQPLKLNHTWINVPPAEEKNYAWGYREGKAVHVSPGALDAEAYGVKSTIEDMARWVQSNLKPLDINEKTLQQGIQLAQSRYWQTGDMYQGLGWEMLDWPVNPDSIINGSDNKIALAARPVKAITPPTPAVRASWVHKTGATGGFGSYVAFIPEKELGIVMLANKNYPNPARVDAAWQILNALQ
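20 mM phosphate pH 7.0 + 0.01% (detergent screen) or 0.0001% Triton X-100; 5.3 nM AmpC reagent; cpd preinc 15 min RT; nitrocefin (800 uM stock) to start; A480 q20 s × 4 min; Activity was normalised to no-enzyme and no-compound control wells.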
SARS PLP yeast: blocks SARS-CoV papain-like protease in a yeast assay. Potency, µM (doses to about 32.9 µM), without a hit: at the highest dose activity, positive = growth rescue, usual class: activators. S. cerevisiae expressing SARS-CoV PLpro, growth rescue. 0.19% of 330,000 active; calls by dose curve; further: 0% is about no effect; nearly all actives have a fitted effect of over 55% in size
Sm TGR inh: S. mansoni TGR enzyme inhibition; Q962Y6; purified TGR, DTNB reduction, TNB absorbance 405 nm; Potency, µM (titrated, usually from 114 µM), inactives show at the highest dose activity change, negative = inhibition, hits mostly inhibitors; 3% of 360,000 active; AID 485364; further: on the % scale 0 is the no-effect control and ±100 the full control effect; nearly all actives have a fitted effect of over 60% in size
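TGR 20 nM + NADPH 100 uM (dispensed conc.), cpd preinc 15 min RT; start with NADPH (500 uM addition) then DTNB (15 mM addition). Kinetic TNB absorbance, 405 nm filter. Four-parameter Hill fit across titration.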
Pf growth 96h: inhibits malaria parasite growth, 96 h. 6.9% of 320,000 active. Potency, µM (top dose mostly 28.7 µM), inactives show at the highest dose activity change, negative = inhibition, hits mostly inhibitors. AID 504834. P. falciparum luciferase reporter growth, 96 h; further: on the % scale 0 is the no-effect control and ±100 the full control effect
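Erythrocytes infected with luciferase-expressing P. falciparum were dispensed at 2% hematocrit and 0.05% parasitemia (final), then incubated with compounds 96 hours at 37 C in 5% CO2. Luminescence after detection reagent addition reported growth.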
AmpC inh detg: AmpC beta-lactamase inhibition with detergent present; AmpC hydrolysis of nitrocefin, absorbance 480 nm, 0.01% Triton; Potency, µM (doses to about 114 µM), for the others: at the top dose activity change, negative = inhibition, hits mostly inhibitors; AID 485294; 0.041% of 370,000 active; P00811;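 further: 0% = no-compound wells and -100% = no-enzyme wells; nearly all actives have a fitted effect of over 25% in size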
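AmpC (5.3 nM in the dispensed reagent) in 20 mM phosphate pH 7.0 with 0.01% (detergent screen) or 0.0001% Triton X-100 was preincubated with compounds for 15 min at room temperature. Nitrocefin was then added from an 800 uM solution, and hydrolysis was followed at 480 nm.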
Pf growth 48h: inhibits P. falciparum growth in the first generation, 48 h | P. falciparum luciferase growth in erythrocytes, 48 h | AID 504832 | Potency, µM (titrated, usually from 28.7 µM), for the others: top-dose activity change, negative = inhibition, hits mostly inhibitors | 5.9% of 310,000 active; further: on the % scale 0 is the no-effect control and ±100 the full control effect
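Parasite viability was followed by luminescence of a genomically integrated firefly luciferase. Cultures held 0.1% parasitemia at 2% hematocrit (final), incubated under 5% CO2 at 37 C.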
Numbers without * were called inactive; u = inconclusive; x = no result shown; [ ] = another dose, or the depositor's remark. An excerpt weighted towards active compounds, which were near 12% of everything screened. Unless noted, the call rests on the fitted dose curve; in most records, active means well fitted curve in the direction sought with a large enough effect; inconclusive means small, poorly fitted or top-dose-only effect, or another doubt; inactive means no such curve, though single readings can be large; an effect the other way counts as inactive or inconclusive. Potency means the concentration at half of the fitted maximal effect.

SMILES	AmpC inh no detg	SARS PLP yeast	Sm TGR inh	Pf growth 96h	AmpC inh detg	Pf growth 48h
Oc1ccc(Cl)cc1CNc1nccs1	-27.7%	-3.9%	0.9%	u	-17.0%	u
Cc1nn(-c2ccccc2)c(N)c1-c1ccccc1	-10.6%	1.9%	2.1%	239.8%	6.7%	91.9%
O=C1c2ccccc2C(=O)c2ccccc21	x	x	x	15.1µM*	x	u
CN(C)C1C(=O)C(C(N)=O)C(=O)C2(O)C(=O)C3C(=O)c4c(O)cccc4C(C)(O)C3C(O)C12 (stereo not drawn)	x	x	x	3.01µM*	x	9.53µM*
CCCc1nc2ccccc2n1CCc1ccccc1	-2.9%	17.8%	-11.1%	3.7µM*	-10.5%	3.29µM*
CCC(=O)N1CCN(CCN=CC2=C(O)CC(C)(C)CC2=O)CC1	-3.3%	1.4%	44.7µM*	x	0.0%	-13.5%
O=c1cc(O)c2sc3nc4c(c(C(F)(F)F)c3c2[nH]1)CCCCC4	-27.0%	1.8%	5.2%	3.2%	2.5%	2.08µM*
COc1ccc(/C=C(/NC(=O)c2cccs2)C(=O)NC(C)(C)C)cc1OC	-7.0%	-2.1%	1.1%	9.28µM*	-20.3%	11.1%
CCc1ccc(-n2nc(C)c3c(C(=O)Nc4cccc(C(F)(F)F)c4)cc(C)nc32)cc1	x	x	1.4%	x	-3.5%	x
COc1ccc2c(c1)OC[C@H]1[C@H]2N2C(=O)c3cc(OC)ccc3NC(=O)[C@@]2(C)[C@H]1c1ccccc1	20.5%	3.2%	3.3%	6.57µM*	u	5.22µM*
CCOc1ccc(/C=N/Nc2cc(N3CCOCC3)nc(C)n2)c(O)c1	-11.7%	-2.3%	5.5%	6.57µM*	1.1%	-7.0%
Fc1ccc2c(c1)nnn2C1CCN(Cc2c(Cl)cccc2Cl)CC1	-14.3%	-4.2%	0.0%	10.4µM*	-2.9%	10.4µM*
CCCN1C(=O)/C(=C/c2ccc(C)s2)SC1=Nc1ccc(OC)cc1	-22.9%	10.0%	8.1%	u	2.2%	-25.6%
Cc1ccc(NC(=O)NCCN2C(=O)C3C4C=CC(C4)C3C2=O)cc1 (stereo not drawn)	1.1%	3.8%	0.7%	u	-9.5%	x
Cc1ccc(Nc2cc(C)nc3nncn23)c(C)c1	x	x	-7.0%	x	-5.6%	x
COCCN(CC(=O)Nc1cccc(C)c1C)C(=O)Cc1sc(C)nc1-c1ccc(F)cc1	55.3%	-2.2%	-4.1%	u	-1.8%	u
Oc1c(Br)cc(Br)cc1Oc1ccc(Br)cc1Br	-30.3%	-74.1%	u	14.7µM*	-0.6%	u
CC(C)N(C(=O)COC(=O)c1cccc(N(C)C)c1)c1ccccc1	74.9%	-4.0%	7.3%	u	2.6%	u
Cc1ccc(C2(c3ccc(C)cc3)CC2C(=O)NCc2cccnc2)cc1 (stereo not drawn)	58.7%	0.0%	x	1.85µM*	-0.3%	-25.5%
O=S(=O)(/C(=C/c1ccc(C(F)(F)F)cc1)c1nc2ccccc2[nH]1)c1ccccc1	-47.5%	-27.1%	17.8µM*	1.65µM*	-9.0%	4.15µM*
CCOC(=O)N1CCc2c(sc(NCc3ccc(N(C)C)cc3)c2C(=O)Nc2ccc(OC)cc2)C1	x	x	-23.6%	x	0.7%	x
Oc1cccc(/C=N/Nc2cc(N3CCCC3)nc(N3CCCC3)n2)c1	-32.3%	-11.5%	-9.6%	u	u	2.94µM*
C[C@H](CO)N1C[C@H](C)[C@@H](CN(C)S(=O)(=O)c2cn(C)cn2)Oc2c(NS(=O)(=O)c3ccc(F)cc3)cccc2C1=O	69.7%	-2.7%	x	x	x	x
CCOC(=O)Nc1ccc(NCc2ccc(F)cc2)nc1N	9.2%	x	3.16µM*	6.75µM*	u	13.1µM*
CC(NC(=O)c1cc(S(=O)(=O)N2CCCC2)ccc1Cl)c1ccccn1 (stereo not drawn)	-14.0%	-6.1%	-13.6%	-26.1%	3.7%	5.6%
SMILES	AmpC inh no detg	SARS PLP yeast	Sm TGR inh	Pf growth 96h	AmpC inh detg	Pf growth 48h
CCCc1[nH]c(=O)c(C#N)c2c1COC(C)(C)C2	-8.4%	-5.6%	2.4%	1.65µM*	2.0%	x
CC(=O)N1CCN(CCN(CC2C(C)C=C(C)CC2C)C(C)=O)CC1 (stereo not drawn)	32.5%	0.6%	-9.2%	x	u	-1.6%
COc1ccc(C)cc1NC(=O)CCS(=O)(=O)c1ccc2c(c1)oc(=O)n2C	-6.9%	-6.7%	-31.8%	-4.4%	-2.2%	4.8%
CCOc1c(OC(C)=O)ccc(/C=C/c2ccc3cccc(OC)c3n2)c1[N+](=O)[O-]	130.7%	24.8%	-22.1%	-2.8%	u	4.65µM*
COc1ccc(S(=O)(=O)N2CCC(C(=O)Nc3ccc(F)cc3)CC2)c2cccnc12	-1.0%	-1.1%	0.8%	0.3%	-10.2%	1.04µM*
COC(=O)c1c(NC(=O)CCCOc2ccc(C(C)(C)C)cc2)sc2c1C(C(=O)OC)CC2 (stereo not drawn)	x	x	15.8%	x	8.3%	x
CCC1(c2ccccc2)NC(=O)N(CC(=O)Nc2cc(S(=O)(=O)N3CCCCC3)ccc2OC(C)C)C1=O (stereo not drawn)	4.5%	x	-1.0%	u	10.1%	10.4µM*
COc1cc(OC)cc(C(=O)Nn2cc(C(=O)Nc3ccc(F)cc3F)c3ccccc3c2=O)c1	-1.9%	10.5%	9.3%	56.7%	u	u
Cc1noc(C)c1COC(=O)c1cccc(S(=O)(=O)N2CCOCC2)c1	-6.5%	-1.0%	-2.2%	3.2%	-14.2%	u
COc1ccc(CNC(=O)C2CCN(Cc3nc(-c4ccc(Cl)cc4)oc3C)CC2)cc1	x	x	-0.6%	x	-1.5%	x
CSc1ccc(CCNc2ncnc3onc(C)c23)cc1	x	x	-6.2%	x	-6.0%	x
CC(C)=CCCC(C)CCO (stereo not drawn)	-4.0%	2.4%	x	x	x	x
C1CCc2nc3c(nc2C1)CCCC3	6.9%	1.5%	-2.6%	0.0%	-2.5%	19.4%
O=C1CN(CC(=O)Nc2cccc(Cl)c2Cl)c2ccccc2N1	-15.6%[11.4 µM]	0.0%	50.1µM*	-1.1%	-14.7%	-9.5%
CNC(=S)Nc1ccc(C(N)=O)cc1	-18.7%	0.8%	39.8µM*	u	-6.0%	u
Cc1ccc(-c2noc(-c3ccccc3C(=O)NCc3ccco3)n2)cc1	0.8%	-3.1%	u	66.6%	2.9%	43.9%
CC(C)(C)n1nc2c(c1NC(=O)c1cc([N+](=O)[O-])ccc1Cl)CS(=O)(=O)C2	-7.3%	-1.8%	-0.3%	-11.5%	0.5%	u
Cc1ccccc1OCc1csc(N)n1	-12.3%	-17.2%	8.8%	43.2%	-1.2%	45.2%
CCCOc1ccc(C(=O)Nc2ccc3oc(-c4ccc5ccccc5c4)nc3c2)cc1	x	x	2.0%	x	8.9%	x
CCn1c(=NC(=O)CCS(=O)(=O)c2ccccc2)sc2cccc(OC)c21	-11.7%	-0.5%	-6.4%	u	1.0%	-20.4%
